The panel holds about 83,000 compounds, 20% with a hit somewhere; the sample as a whole holds those more often.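 Method: cells in 96-well plates; compound added at one concentration; 48 h incubation; percent growth measured; values under 10 scored active.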 The source made the active and inactive calls.

The assay concerns OVCAR-5 ovarian. Nature of the assay: NCI-60 one-dose screen, 48 h (100 = growth as untreated, 0 = no growth, -100 = all killed). The note with it: 10 µM unless noted. As for the experimental part:
Growth inhibition of the OVCAR-5 human tumor cell line is measured as a screen for anti-cancer activity. Cells are grown in 96 well plates and exposed to the test compound for 48 hours. Compounds are tested at a single concentration, which is 10^-5 M for most compounds. The reported endpoint is percent growth (GI% or GIPRCNT), where numbers from 0 - 100% represent growth inhibition, and numbers from -100% - 0 represent cell death. For example, a value of 40 represents 60% growth inhibition. A value of 0 means no net growth occurred over the course of the experiment. A value of -40 indicates 40% of cells at the beginning of the experiment died by the end of the experiment. A value of -100 means all cells are dead at the end of the experiment.
NCI-60 Human Tumor Cell Lines Screen was performed using the standard one-dose NCI protocol, which is described in more detail at https://dtp.cancer.gov/discovery_development/nci-60/default.htm.
Compounds with GIPRCNT values below 10 were considered active. Activity score was based on GIPRCNT using the following formula: […]
Score is 0 for GIPRCNT values of 100 or above, 50 for GIPRCNT values of 0, and 100 for GIPRCNT values of -100.
Consider `N#C/C(=C\c1ccc(-c2ccc(Cl)cc2)o1)C(=O)Nc1ncc(Cc2ccc(Br)cc2)s1`, for which the growth was 42.4% (inactive).

For the compound `C#CCOc1cccc(-c2nc(N)nc(Nc3ccccc3SSc3ccccc3Nc3nc(N)nc(-c4cccc(OCC#C)c4)n3)n2)c1`, the growth is 45% (inactive).

Regarding `CCOP(=O)(OCC)OC[C@]12CCC(C)(C)C[C@H]1C1=CC[C@@H]3[C@@]4(C)CC[C@H](OP(=O)(OCC)OCC)C(C)(C)[C@@H]4CC[C@@]3(C)[C@]1(C)CC2`, the growth was 75.2% (inactive).

On to `CCOC(=O)c1ccccc1NC1=C(Cl)C(=O)c2nc(C)ccc2C1=O`, for which the growth is 101% (inactive).

As to `O=C(CSc1nnc(-c2ccc(Cl)cc2)n1-c1ccccc1)Nc1ccccc1Cl`, the growth is 81.3% (inactive).

As for `CC1=C(C)C(=O)C(Nc2ccc(C)c(C)c2)=C(Br)C1=O`, the growth is 111% (inactive).

As to `CCOC(=O)c1c(NCC(=O)Nc2cccc([N+](=O)[O-])c2)sc(C(C)=O)c1C`, the growth was 1.07% (active).

On to `O=C(CN1CCN(c2cc(=O)[nH]c3ccc(F)cc23)CC1)N(c1ccccc1)c1ccccc1`, for which the growth is 102% (inactive).

Take `NC(=O)n1c(=O)n(-c2cccc(C(F)(F)F)c2)c(=O)c2cc(-c3ccc(F)cc3F)ccc21`: the growth was 43.7% (inactive).

`O=C(COc1ccc(/C=C2\C(=O)Nc3ccc(F)cc32)cc1)Nc1ccccc1`: the growth is 95.8% (inactive).

Regarding `O=C(CCCCCCN1CC(=O)N2[C@@H](c3cccs3)c3[nH]c4ccccc4c3C[C@H]2C1=O)NO`, the growth is 70.4% (inactive).

As to `O=C(CSc1nc2ccccc2c(=O)n1CCc1ccccc1)Nc1ccc(S(=O)(=O)Nc2ccc(Cl)nn2)cc1`, the growth was 95.8% (inactive).

Turning to `CCn1c2ccc(/C=N/N(C)S(=O)(=O)CCN(C)C)cc2c2cc(/C=N/N(C)S(=O)(=O)CCN(C)C)ccc21`, the growth is 82.6% (inactive).

Regarding `CN1CCN(c2ccc(Nc3nc(NCCNS(=O)(=O)c4ccc5ccccc5c4)c4sccc4n3)cc2)CC1`, the growth is 90.1% (inactive).

As to `O=C(CCCCCCNC(=O)c1csc(Br)n1)NO`, the growth was 20.2% (inactive).

Regarding `O=C1Nc2ccc(F)cc2/C1=C\C(=O)c1ccc(NS(=O)(=O)c2ccccc2)cc1`, the growth was 107% (inactive).

With `O=C(CSc1nnc(-c2ccc(Cl)cc2)n1-c1ccccc1)Nc1ccc(Cl)cc1`, the growth is 37.3% (inactive).

With `Clc1ccc2[nH]cc(-c3nn4cc(-c5cccnc5)nc4s3)c2c1`, the growth is 108% (inactive).

For the compound `NC(N)=NS(=O)(=O)c1ccc(N=Nc2c(N)nn(-c3ccc([N+](=O)[O-])cc3[N+](=O)[O-])c2N)cc1`, the growth is 106% (inactive).

On to `CN1CCN(Cc2ccc(NC(=O)c3cncc(C#Cc4cnc5ccc(OCC6COC6)nn45)c3)cc2C(F)(F)F)CC1`, for which the growth was -75.1% (active).

Consider `O=C(N/N=C\c1ccc(F)cc1)c1ccc2nc(-c3ccc(Br)cc3)[nH]c2c1`, for which the growth was 63.3% (inactive).

In the case of `CN1CCN(Cc2ccc(NC(=O)c3cncc(C#Cc4cnc5ccc(O[C@@H]6CCOC6)nn45)c3)cc2C(F)(F)F)CC1`, the growth is -66% (active).

Consider `CC(O)c1cccc(/C(N)=N/C(N)=N/c2nc3ccccc3s2)c1` (stereo not given), for which the growth is 100% (inactive).

Turning to `Cn1c(SCC(=O)c2ccc(Br)cc2)nc2ccccc2c1=O`, the growth is 106% (inactive).

On to `COc1cc(/C=C2/C(=O)Nc3ccc(Cl)cc32)ccc1OCc1ccc(Cl)cc1`, for which the growth was 96.7% (inactive).

With `C=C(C)[C@@H]1CC[C@]2(COCCCNCCCN)CC[C@]3(C)[C@H](CC[C@@H]4[C@@]5(C)CC[C@H](O)C(C)(C)[C@@H]5CC[C@]43C)[C@@H]12`, the growth is -95.3% (active).

For `CN1CCN(c2ccc(Nc3nc(NCCCNS(=O)(=O)c4ccc(F)cc4)c4sccc4n3)cc2)CC1`, the growth was 86.7% (inactive).

Turning to `CN1CCN(c2ccc(Nc3nc(NCCNS(=O)(=O)c4ccccc4)c4sccc4n3)cc2)CC1`, the growth was 102% (inactive).

As to `CCOC(=O)c1c(NC(=O)c2cccc(C(F)(F)F)c2)sc2c3c(ccc12)OCN(C)C3`, the growth is -14% (active).

Turning to `N#Cc1c(-c2cccs2)cc(-c2cnccn2)nc1SCC(=O)N/N=C/c1ccccc1`, the growth was 87.2% (inactive).

Turning to `COc1ccc(OC)c(CCn2cncc2-c2c[nH]c3ccc(Cl)cc23)c1`, the growth was 83.9% (inactive).

Turning to `C/C(=N/N)c1nnn(-c2ccc(Br)cc2)c1C`, the growth was 93.2% (inactive).

In the case of `COC(=O)c1ccc(NC2=C(Cl)C(=O)c3nc(C)ccc3C2=O)cc1`, the growth was 105% (inactive).

As to `COc1cccc(N2CCN(C3=C(Cl)C(=O)c4ncccc4C3=O)CC2)c1`, the growth is 124% (inactive).

Consider `CCN(CC)S(=O)(=O)c1ccc(-c2nc(C(Cl)Cl)nc3cc(-c4ccc(F)cc4)nn23)cc1`, for which the growth was 51.6% (inactive).

For the compound `C#CCOc1ccc(/C=N/Nc2nc(-c3ccc(OC)cc3)cs2)cc1`, the growth was 104% (inactive).

For `Cc1ccc2c(n1)C(=O)C(Cl)=C(Nc1ccc(C(C)C)cc1)C2=O`, the growth is 103% (inactive).

With `CNC(=O)c1cc(N2CCc3cc(NC(=O)Nc4ccc(N5CCN(C)CC5)c(C(F)(F)F)c4)ccc32)ccn1`, the growth is 95.3% (inactive).

In the case of `CN1CCN(Cc2ccc(NC(=O)c3cncc(C#Cc4cnc5ccc(OCCCS(C)(=O)=O)nn45)c3)cc2C(F)(F)F)CC1`, the growth is 3.1% (active).

Regarding `CN(C)c1cccc2c(S(=O)(=O)Nc3cccc(-c4csc(NC(=O)CCCCCN5CCN(CCO)CC5)n4)c3)cccc12`, the growth was 88.7% (inactive).

These data come from PubChem BioAssay (NCI).
